# According to PubChem BioAssay (NCATS):
# Values joined by “and” are separate entries in the source; they are usually repeats but may differ in a detail not shown here. Equal values may be shown once. Results filed as inconclusive are left out. Entries that show only a call come without a potency. Active and inactive are the calls of the source. Unless noted, calls follow the shape of the dose curve; as a rule, active = well fitted curve in the direction sought with a large enough effect; inconclusive = small, poorly fitted or top-dose-only effect, or another doubt; inactive = no such curve, though single readings can be large; an effect the other way counts as inactive or inconclusive.
# Experiments:
# [1] = Cell Viability - Jurkat (AID 426;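 active = dose-dependent loss of cell ATP signal giving a full or clear fitted curve, ranked by lower potency value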;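 also: potency is read from the fitted curve at half-maximal effect; cells exposed to compound for 40 hours at 37 °C before ATP read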); details: qHTS
# Outline: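 Jurkat (Clone E6-1) cells, 5000/well in complete medium, exposed to compounds for 40 hr at 37C; intracellular ATP measured by CellTiter-Glo luminescence after 20 min at room temperature. AC50 from Hill fits.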
# [2] = Cell Viability - Hek293 (AID 427;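 active = compounds whose dose-response curve shows a full or clear partial loss of cell viability, called from curve shape rather than a numeric limit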;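 also: potency is read from the fitted curve at half-maximal effect; cells exposed to compound for 40 hours at 37 °C before reading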); details: qHTS
# Outline: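 AC50 values derive from Hill-modelled concentration-response of ATP-based luminescence, normalized between DMSO-only and 100 uM tamoxifen controls. Cells were exposed in complete culture medium for 40 hr at 37 °C before detection.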
# [3] = Cell Viability - SK-N-SH (AID 435; calls by dose curve;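 also: potency is read from the fitted curve at half-maximal effect; compound exposure lasted 40 h at 37 °C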); details: SK-N-SH neuroblastoma cell viability qHTS
# Outline: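 Cells seeded at 1500 per well and incubated 5 hr at 37 °C. Compound added, then 40 hr at 37 °C. CellTiter-Glo added, 20 min at room temperature, luminescence read.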
# [4] = Cell Viability - SH-SY5Y (AID 544); details: SH-SY5Y neuroblastoma cell viability; viability change, negative = cytotoxic: at 92.2 µM (top of the series); also: nearly all actives have a fitted effect of over 55% in size; also: potency is read from the fitted curve at half-maximal effect
# Outline: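 SH-SY5Y human neuroblastoma cells (1500/well) incubated 5 h, then compound-treated 40 h at 37 °C in complete medium. Viability read as intracellular ATP by CellTiter-Glo luminescence after 20 min; AC50 from Hill-equation fits of qHTS concentration-response.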
# [5] = biological target: Cytochrome P450 3A4 (Homo sapiens) (UniProt P08684); assay: qHTS Assay for Inhibitors and Substrates of Cytochrome P450 3A4 (AID 884); details: recombinant CYP3A4, Luciferin-PPXE luminescence; series mostly up to 57.1 µM; also: nearly all actives have a fitted effect of over 50% in size; also: potency is read from the fitted curve at half-maximal effect
# Outline: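 20 nM human CYP3A4 with 25 uM Luciferin-PPXE (at KM) in 200 mM KPO4, preincubated 10 min with compound; NADPH regeneration started a 60 min RT reaction. Luciferin detected by luminescence, normalized to 57 uM ketoconazole as full inhibition.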
# [6] = MultiTox-Fluor Cytotoxicity Assay - LYMP1-002 - Dead Cells (AID 960); details: LYMP1-002 lymphoblastoid cells, dead-cell protease fluorescence; series mostly up to 46.1 µM; also: nearly all actives have a fitted effect of over 60% in size; also: potency is read from the fitted curve at half-maximal effect
# Outline: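 Human lymphoblastoid LYMP1-002 cells, 2500/well, treated 16 h at 37 C; dead-cell protease cleavage of bis-AAF-R110 read by fluorescence (485/520); normalized to DMSO and 15 uM tetraoctylammonium bromide; AC50 from Hill fit.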
# [7] = Cell Viability - LYMP2-015 (AID 971); details: LYMP2-015 lymphoblastoid cell viability; series mostly up to 92.2 µM; also: nearly all actives have a fitted effect of over 55% in size
# Outline: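 LYMP2-015 human lymphoblastoid cells (2500/well) in complete medium, compound-treated 24 h at 37 C; viability read as cellular ATP by CellTiter-Glo luminescence after 30 min at room temperature. AC50 from Hill-equation fits of qHTS concentration-response data.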
# [8] = Cell Viability - LYMP2-010 (AID 981); details: LYMP2-010 lymphoblastoid cell viability, qHTS; series mostly up to 92.2 µM;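 also: cells exposed to compound for 24 hours at 37 °C; nearly all actives have a fitted effect of over 55% in size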; also: potency is read from the fitted curve at half-maximal effect
# Outline: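 Human lymphoblastoid LYMP2-010 cells (2500/well) treated 24 h at 37 C in complete medium; viability read as intracellular ATP by CellTiter-Glo luminescence. AC50 from Hill fits of concentration-response data; tetraoctylammonium bromide positive control.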
# [9] = biological target: Glucocorticoid receptor (Homo sapiens) (UniProt P04150); assay: qHTS assay for small molecule agonists of glucocorticoid receptor signaling (AID 588532; active = well fitted curve in the direction sought with a large enough effect in the signal ratio, with a control signal flat; the % refers to the signal ratio); details: HeLa MMTV-bla, beta-lactamase ratio, agonist, 18 h; stronger effect = higher value; percent of dexamethasone control, DMSO zero
# Outline: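 Stimulation of a glucocorticoid response element-driven beta-lactamase gene was measured in HeLa cells. Responses were scaled between DMSO basal and 0.1 uM dexamethasone, then fitted for half-maximal stimulation.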
# [10] = biological target: Vitamin D3 receptor (Homo sapiens) (UniProt P11473); assay: qHTS assay for small molecule agonists of vitamin D receptor signaling (AID 588543; calls by dose curve); details: HEK293T VDR-UAS-bla, beta-lactamase ratio, 16 h; series mostly up to 76.8 µM
# Outline: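 qHTS in agonist mode: compound titrations stimulate a VDR-driven β-lactamase reporter in HEK293T cells over 16 h at 37 °C. Response normalized to 50 nM 1α,25-dihydroxyvitamin D3 = 100%, DMSO = 0%; Hill fitting gives EC50 and maximal response.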
# [11] = qHTS assay for small molecule agonists of retinoid X receptor alpha signaling (AID 588544); details: HEK293T RXRa-UAS-bla, beta-lactamase reporter, 18 h; 530 nm emission
# [12] = biological target: Thyroid hormone receptor beta (Homo sapiens) (UniProt P10828); assay: qHTS assay for small molecule agonists of thyroid hormone receptor beta signaling (AID 588545; calls by dose curve); details: TR-UAS-bla GripTite HEK 293, beta-lactamase ratio, agonist mode, 18 h; series mostly up to 76.7 µM
# Outline: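 HEK 293 TR-UAS-bla; agonist mode; 18 hrs, 37 C; CCF4, ex 405/em 460 and 530 nm; norm. T3 10 nM = 100%, DMSO = 0%; Hill fit → EC50, efficacy.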
# [13] = biological target: Voltage-gated inwardly rectifying potassium channel KCNH2 (Homo sapiens) (UniProt Q12809); assay: qHTS Assay for Small Molecule Inhibitors of the Human hERG Channel Activity (AID 588834); details: U2OS BacMam hERG, FluxOR thallium flux fluorescence; series mostly up to 92.2 µM;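 also: top concentration of the series differs between compounds; lower thallium flux fluorescence means stronger hERG block; nearly all actives have a fitted effect of over 50% in size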
# Outline: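 Measured: FluxOR fluorescence after thallium stimulation in U2OS cells transduced with hERG by baculovirus. Compounds pre-incubated around 10 min; medium Opti-MEM with 2% FCS. AC50 from Hill equation.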
# [14] = qHTS assay for small molecule activators of the p53 signaling pathway (AID 651743; active = well fitted activation curve with a large enough effect in the signal ratio, not every such curve was filed as active; the % refers to the signal ratio); details: HCT-116 p53RE-bla, beta-lactamase FRET ratio, 16 h; activation: stronger effect = higher value
# Outline: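 Cell-based beta-lactamase reporter (p53 response elements, HCT-116 background). After a 5-hour preincubation, cells received compound for 16 hours at 37 C; substrate development ran 2 hours at room temperature.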
# [15] = qHTS assay for small molecule activators of the nuclear factor-kappa B (NF-kB) signaling pathway (AID 651749; active = well fitted activation curve with a large enough effect in the signal ratio; the % refers to the signal ratio); details: NF-kB-bla ME-180 cells, beta-lactamase FRET ratio, 16 h; stronger effect = higher value
# Outline: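 Screening used 2,000 ME-180 reporter cells per well exposed to pinned compound (23 nL) or DMSO; after 16 hr at 37C, beta-lactamase expression under NF-kB control was assessed through FRET.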
# [16] = qHTS assay for small molecule disruptors of the mitochondrial membrane potential - 1 hr assay (AID 651754; calls by dose curve; also: nearly all actives have a fitted effect of over 35% in size; also: potency is read from the fitted curve at half-maximal effect); details: series mostly up to 92.2 µM
# Outline: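 HepG2 cells, attached overnight, were exposed to compound for 1 hr at 37C, then stained 30 min with a potentiometric dye. Ratio of red aggregate (590nm) to green monomer (535nm) fluorescence reports membrane potential; collapse shifts signal toward green.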
# [17] = biological target: Nuclear receptor ROR-gamma (Homo sapiens) (UniProt P51449); assay: qHTS assay for small molecule antagonists of the retinoid-related orphan receptor gamma (ROR-gamma) signaling pathway (AID 651802); details: ROR-gamma antagonist cell reporter assay; series mostly up to 92.2 µM; also: nearly all actives have a fitted effect of over 60% in size; also: potency is read from the fitted curve at half-maximal effect
# Outline: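 CHO cells with TET-inducible ROR-gamma and RORE-luciferase reporter, dosed then doxycycline-induced. After 16 h at 37C, One-Glo luminescence read; decreased signal indicates antagonism.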
# [18] = qHTS assay for small molecule agonists of the antioxidant response element (ARE) signaling pathway measured by Nrf2-dependant transcriptional activity (AID 720636; active = well fitted curve in the direction sought with a large enough effect in the repeat runs; an effect the other way counts as inactive or inconclusive;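 also: HepG2 cells with an ARE-driven luciferase reporter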); details: ARE-luc HepG2, Nrf2 luciferase reporter, 16 h; series mostly up to 92.4 µM
# Outline: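 Cells: ARE-luc HepG2 with Nrf2-responsive luciferase. Medium contained 1% dialyzed FBS. Compound exposure lasted 16 hr at 37 C and 5% CO2, followed by ONE-Glo luciferase detection.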
# [19] = qHTS assay for small molecule antagonists of the retinoid-related orphan receptor gamma (ROR-gamma) signaling pathway - cell viability counter screen (AID 720652; active = well fitted curve in the direction sought with a large enough effect in the repeat runs; an effect the other way counts as inactive or inconclusive;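 also: compound exposure lasted 16 hr before ATP read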); details: RORgamma reporter cell line viability counter screen; series mostly up to 92.2 µM
# Outline: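 CHO cells carrying TET-inducible ROR and RORE-luciferase reporter, plated 5 hr, then dosed with compound plus doxycycline. After 16 hr at 37 C, viability read as intracellular ATP by CellTiter-Glo luminescence.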
# [20] = qHTS assay for small molecule activators of the human pregnane X receptor (PXR) signaling pathway (AID 720659; call rule not given here); details: DPX-2 HepG2 CYP3A4-luciferase, 24 h; series mostly up to 92.3 µM
# Sequence of Vitamin D3 receptor (Homo sapiens) (P11473 whole entry, looked up): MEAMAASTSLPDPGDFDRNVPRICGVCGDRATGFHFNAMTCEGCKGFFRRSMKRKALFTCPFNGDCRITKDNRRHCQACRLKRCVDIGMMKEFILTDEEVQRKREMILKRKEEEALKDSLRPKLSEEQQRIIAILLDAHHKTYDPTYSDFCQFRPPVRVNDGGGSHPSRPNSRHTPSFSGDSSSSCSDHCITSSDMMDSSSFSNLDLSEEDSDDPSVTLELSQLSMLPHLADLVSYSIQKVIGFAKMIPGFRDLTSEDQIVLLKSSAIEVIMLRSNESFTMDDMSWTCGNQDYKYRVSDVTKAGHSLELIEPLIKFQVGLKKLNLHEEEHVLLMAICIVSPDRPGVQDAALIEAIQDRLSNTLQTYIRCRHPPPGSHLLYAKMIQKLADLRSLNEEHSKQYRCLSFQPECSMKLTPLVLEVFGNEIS
# Sequence of Cytochrome P450 3A4 (Homo sapiens) (P08684 whole entry, looked up): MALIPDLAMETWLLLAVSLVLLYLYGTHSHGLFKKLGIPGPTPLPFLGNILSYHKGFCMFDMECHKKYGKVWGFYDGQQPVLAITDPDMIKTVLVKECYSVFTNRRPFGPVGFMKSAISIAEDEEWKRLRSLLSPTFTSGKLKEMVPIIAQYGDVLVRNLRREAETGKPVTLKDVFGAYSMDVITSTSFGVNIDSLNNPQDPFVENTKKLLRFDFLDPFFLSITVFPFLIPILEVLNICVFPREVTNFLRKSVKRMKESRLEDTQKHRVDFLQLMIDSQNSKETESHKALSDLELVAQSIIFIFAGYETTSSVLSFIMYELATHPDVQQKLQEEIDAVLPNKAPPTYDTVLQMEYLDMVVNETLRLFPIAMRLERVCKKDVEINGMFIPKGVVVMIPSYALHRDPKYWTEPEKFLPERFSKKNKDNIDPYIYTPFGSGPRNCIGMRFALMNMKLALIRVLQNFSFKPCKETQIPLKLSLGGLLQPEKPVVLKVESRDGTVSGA
# Sequence of Nuclear receptor ROR-gamma (Homo sapiens) (P51449 whole entry, looked up): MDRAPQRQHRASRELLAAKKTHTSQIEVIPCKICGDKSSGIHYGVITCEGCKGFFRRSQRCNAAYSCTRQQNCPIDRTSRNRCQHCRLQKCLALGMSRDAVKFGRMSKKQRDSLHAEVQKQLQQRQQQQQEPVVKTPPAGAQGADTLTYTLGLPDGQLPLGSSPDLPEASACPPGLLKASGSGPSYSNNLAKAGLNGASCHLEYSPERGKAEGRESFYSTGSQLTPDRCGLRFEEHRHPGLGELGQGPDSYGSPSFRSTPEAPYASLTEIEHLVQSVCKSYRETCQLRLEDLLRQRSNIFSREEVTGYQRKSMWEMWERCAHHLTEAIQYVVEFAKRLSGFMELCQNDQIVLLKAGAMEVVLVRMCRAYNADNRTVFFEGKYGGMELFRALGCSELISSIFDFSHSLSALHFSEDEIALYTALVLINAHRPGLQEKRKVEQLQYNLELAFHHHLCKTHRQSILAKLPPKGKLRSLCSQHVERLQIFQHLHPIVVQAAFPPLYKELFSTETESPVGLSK
# Sequence of Thyroid hormone receptor beta (Homo sapiens) (P10828 whole entry, looked up): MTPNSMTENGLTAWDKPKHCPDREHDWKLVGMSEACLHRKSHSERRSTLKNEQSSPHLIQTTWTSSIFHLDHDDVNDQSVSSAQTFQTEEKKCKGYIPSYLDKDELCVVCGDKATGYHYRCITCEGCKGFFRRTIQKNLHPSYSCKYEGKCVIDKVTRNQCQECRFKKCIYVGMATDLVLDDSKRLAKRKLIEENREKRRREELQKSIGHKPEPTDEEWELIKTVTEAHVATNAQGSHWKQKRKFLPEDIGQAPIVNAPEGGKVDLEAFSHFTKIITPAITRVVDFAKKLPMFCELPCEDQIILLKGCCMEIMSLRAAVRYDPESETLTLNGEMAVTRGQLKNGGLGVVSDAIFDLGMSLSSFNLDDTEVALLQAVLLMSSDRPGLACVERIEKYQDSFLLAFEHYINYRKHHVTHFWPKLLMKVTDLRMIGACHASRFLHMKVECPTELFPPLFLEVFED
# Sequence of Voltage-gated inwardly rectifying potassium channel KCNH2 (Homo sapiens) (Q12809 whole entry, looked up): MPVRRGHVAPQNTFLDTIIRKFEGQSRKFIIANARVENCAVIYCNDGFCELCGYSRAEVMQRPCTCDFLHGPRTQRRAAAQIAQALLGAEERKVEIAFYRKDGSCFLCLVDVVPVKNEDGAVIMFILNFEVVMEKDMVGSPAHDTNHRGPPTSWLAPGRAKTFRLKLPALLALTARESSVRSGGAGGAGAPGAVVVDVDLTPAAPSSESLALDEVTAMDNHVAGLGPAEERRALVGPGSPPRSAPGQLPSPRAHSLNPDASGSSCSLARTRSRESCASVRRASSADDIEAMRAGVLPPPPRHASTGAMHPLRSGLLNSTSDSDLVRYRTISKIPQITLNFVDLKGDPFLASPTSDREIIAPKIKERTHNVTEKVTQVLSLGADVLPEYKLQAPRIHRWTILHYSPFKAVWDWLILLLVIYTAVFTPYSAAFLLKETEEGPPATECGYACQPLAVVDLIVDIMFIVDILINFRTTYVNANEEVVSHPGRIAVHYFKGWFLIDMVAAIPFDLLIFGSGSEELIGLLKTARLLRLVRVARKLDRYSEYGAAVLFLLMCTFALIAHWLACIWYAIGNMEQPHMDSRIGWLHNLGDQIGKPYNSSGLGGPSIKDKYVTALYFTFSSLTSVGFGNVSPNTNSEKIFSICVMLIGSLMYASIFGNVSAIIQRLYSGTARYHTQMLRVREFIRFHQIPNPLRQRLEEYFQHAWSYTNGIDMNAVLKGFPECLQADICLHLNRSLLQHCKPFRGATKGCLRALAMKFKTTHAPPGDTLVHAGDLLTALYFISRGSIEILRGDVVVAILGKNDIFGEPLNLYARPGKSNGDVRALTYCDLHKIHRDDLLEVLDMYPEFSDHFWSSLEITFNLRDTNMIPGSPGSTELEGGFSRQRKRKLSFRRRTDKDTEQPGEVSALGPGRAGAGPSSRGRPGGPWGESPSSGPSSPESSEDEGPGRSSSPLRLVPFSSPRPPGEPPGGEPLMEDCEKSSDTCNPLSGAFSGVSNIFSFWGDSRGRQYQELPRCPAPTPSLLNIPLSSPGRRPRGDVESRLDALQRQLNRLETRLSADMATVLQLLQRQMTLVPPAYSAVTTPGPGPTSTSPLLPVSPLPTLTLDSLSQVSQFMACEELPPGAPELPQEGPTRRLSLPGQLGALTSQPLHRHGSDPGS
# Sequence of Glucocorticoid receptor (Homo sapiens) (P04150 whole entry, looked up): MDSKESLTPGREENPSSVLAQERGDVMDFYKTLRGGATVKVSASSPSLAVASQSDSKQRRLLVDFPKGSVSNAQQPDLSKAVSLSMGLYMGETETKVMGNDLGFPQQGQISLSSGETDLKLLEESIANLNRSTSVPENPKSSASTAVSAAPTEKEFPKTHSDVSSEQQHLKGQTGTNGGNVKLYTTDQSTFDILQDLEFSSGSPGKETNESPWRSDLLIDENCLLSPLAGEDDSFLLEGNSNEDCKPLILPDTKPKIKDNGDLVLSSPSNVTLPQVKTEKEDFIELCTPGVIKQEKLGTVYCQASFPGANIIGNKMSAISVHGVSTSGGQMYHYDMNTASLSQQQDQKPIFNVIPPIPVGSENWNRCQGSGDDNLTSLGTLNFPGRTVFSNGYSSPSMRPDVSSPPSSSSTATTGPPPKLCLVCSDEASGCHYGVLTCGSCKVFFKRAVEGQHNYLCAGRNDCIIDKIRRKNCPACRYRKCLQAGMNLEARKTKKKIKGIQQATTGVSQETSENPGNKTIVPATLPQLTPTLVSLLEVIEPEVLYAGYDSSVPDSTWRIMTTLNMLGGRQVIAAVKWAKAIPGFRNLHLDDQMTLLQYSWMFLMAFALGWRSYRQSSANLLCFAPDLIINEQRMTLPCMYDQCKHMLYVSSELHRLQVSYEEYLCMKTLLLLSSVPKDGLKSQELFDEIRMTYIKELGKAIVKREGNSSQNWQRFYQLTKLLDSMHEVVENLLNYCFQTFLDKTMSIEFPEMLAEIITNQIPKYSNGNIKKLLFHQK
smiles,measurement,setting,value
NC(=O)c1ccc([N+](=O)[O-])cc1,Potency,[1],> 92 µM (inactive)
same,Potency,[2],> 92 µM (inactive)
same,Potency,[3],> 92 µM (inactive)
same,Potency,[4],inactive
same,Potency,[5],inactive
same,Potency,[6],inactive
same,Potency,[7],inactive
same,Potency,[8],inactive
same,activation,[9],1.08% (inactive)
same,Potency,[10],inactive
same,max response,[11],-9.87%
same,Potency,[12],inactive
same,Potency,[13],inactive
same,activation,[14],-4.76% (inactive)
same,activation,[15],-0.545% (inactive)
same,Potency,[16],inactive
same,Potency,[17],inactive
same,Potency,[18],inactive
same,Potency,[19],inactive
same,outcome,[20],inactive
O=c1[nH]ncc2ccccc12,Potency,[1],> 92 µM (inactive)
same,Potency,[2],> 92 µM (inactive)
same,Potency,[3],> 92 µM (inactive)
same,"viability change, negative = cytotoxic",[4],-82.8% (active)
same,Potency,[5],inactive
same,Potency,[6],inactive
same,Potency,[7],inactive
same,Potency,[8],inactive
same,activation,[9],-0.672% (inactive)
same,Potency,[10],inactive
same,max response,[11],10.5%
same,Potency,[12],inactive
same,Potency,[13],inactive
same,activation,[14],-2.08% (inactive)
same,activation,[15],0.114% (inactive)
same,Potency,[16],inactive
same,Potency,[17],inactive
same,Potency,[18],inactive
same,Potency,[19],inactive
same,outcome,[20],inactive
C/C=C1/C(=O)C[C@H]2[C@@H]3CCC4=CC(=O)CC[C@]4(C)[C@H]3CC[C@]12C,Potency,[1],56.2 µM (active)
same,Potency,[4],25.1 µM (active)
same,Potency,[5],inactive
same,Potency,[6],31.6 µM (active)
same,Potency,[8],39.8 µM (active)
same,Potency,[12],inactive
same,Potency,[16],inactive
same,Potency,[17],47.3 µM (active)
Nc1ccc2c(c1)C(=O)c1ccccc1C2=O,Potency,[1],49.6 µM (inactive)
same,Potency,[2],> 92 µM (inactive)
same,Potency,[5],2.51 µM (active)
same,Potency,[6],inactive
same,activation,[9],-3.44% (inactive) and 1.5% (inactive)
same,max response,[11],6.46% and 2.42%
same,Potency,[12],inactive
same,Potency,[13],inactive
same,activation,[14],2.17% (inactive) and 5.16% (inactive)
same,activation,[15],1.2% (inactive) and -1.21% (inactive)
same,Potency,[16],1.33 µM (active)
same,Potency,[17],inactive
same,Potency,[19],inactive
CCCCCCCC/C=C\CCCCCCCC(=O)N(CCO)CCO,Potency,[1],68.3 µM (active)
same,"viability change, negative = cytotoxic",[4],-99.3% (active)
same,Potency,[6],31.6 µM (active)
same,Potency,[7],inactive
same,Potency,[8],inactive
same,Potency,[10],inactive
same,max response,[11],13.2%
same,activation,[14],-2.93% (inactive)
same,activation,[15],3.7% (inactive)
same,Potency,[16],inactive
same,Potency,[18],inactive
same,Potency,[19],inactive
CCCCCCCCC1CO1 (stereo unspecified),Potency,[1],> 92 µM (inactive)
same,Potency,[2],> 92 µM (inactive)
same,Potency,[3],> 92 µM (inactive)
same,Potency,[4],inactive
same,Potency,[5],inactive
same,Potency,[6],inactive
same,Potency,[7],inactive
same,Potency,[8],inactive
same,activation,[9],-2.27% (inactive)
same,Potency,[10],inactive
same,max response,[11],-17.5%
same,Potency,[12],inactive
same,Potency,[13],inactive
same,activation,[14],-2.83% (inactive)
same,Potency,[16],inactive
same,Potency,[17],inactive
same,Potency,[18],inactive
same,Potency,[19],inactive
same,outcome,[20],inactive
CN(C)c1ccc(Cc2ccc(N(C)C)cc2)cc1,Potency,[1],> 92 µM (inactive)
same,Potency,[2],> 92 µM (inactive)
same,Potency,[3],> 92 µM (inactive)
same,Potency,[4],inactive
same,Potency,[6],inactive
same,Potency,[7],inactive
same,Potency,[8],inactive
same,activation,[9],7.64% (inactive) and -3.57% (inactive)
same,Potency,[10],inactive
same,Potency,[12],inactive
same,activation,[14],6.8% (inactive) and -1.08% (inactive)
same,activation,[15],-0.0867% (inactive) and 0.169% (inactive)
same,Potency,[18],inactive
same,Potency,[19],inactive
